Experimental data: the supplement of paper PMC10338343
± gives the standard deviation.

The sequences below were run on MILI (PIWIL2) piRISC loaded with piRNA #1 (26 nt) (assay: pre-steady-state target cleavage rate (min^-1); guide: piRNA #1 5'p-UGAGGUAGUAGGUUGUAUAGUAUCCA; MIWI and MILI are mouse PIWI proteins and EfPiwi is from a freshwater sponge; tags in brackets are library labels; higher = faster piRNA-guided slicing of the target). Settings: auxiliary factor: 500 nM mouse GTSF1.
How it was run: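 At 33 °C in HEPES–potassium acetate buffer, a transcribed, DNA-blocked target RNA library […] was exposed for 0–8 or 0–960 min to 1 nM active affinity-purified piRISC carrying a single synthetic guide, with or without 500 nM GTSF1 partner protein. Uncleaved targets were sequenced and normalised to depth and to weakly complementary targets. With three trials pooled and k3 capped at 0.0001 min^-1, a burst-and-steady-state fit produced the pre-steady-state cleavage rate.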
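Note: 1 nM active piRISC with 0.1 nM target library at 33 °C single turnover.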

Sequence | pre-steady-state target cleavage rate
GGAGAGGAUACUAAUGAACCUACUACCUCA | 0.0555 ± 0.0058
GGAGACCUUACUAAACAACCUAGUACCUCA | 0.0259 ± 0.0068
GGAGACCUAUGAUAACAACCUACGACCUCA | 0.0039 ± 0.0025
GGAGACCUAUGAUUACAACCUAGCUACCUCA | 0.00386 ± 0.0032
GGAGUGGAUACUAUACAACCUACUACGAGA | 0.0112 ± 0.004
GGAGACCUAUCUAUUGAACCUACUACCUCA | 0.0631 ± 0.011
GGAGACCUAUGUAACAACCUACUACCUCA | 0.0402 ± 0.0057
GGAGACCUAAGUAUACAACCUACUACCACA | 0.0885 ± 0.012
GGAGACCUAUGAUAUGUUCCUACUACCUCU [g2:g12:cont:t1U] | < 0.0001
GGAGACCUUACUAUAGAACCUACUUCCUCA | 0.00446 ± 0.0033
GGAGACCUAUGUAUACAAGCUACUUCCUCA | 0.101 ± 0.013
GGAGACGAUACUAUACAACCUACAUACCUCA | 0.153 ± 0.016
GGAGACCUAUGAAUACCAACCUACUACCUCA | 0.00269 ± 0.0026
GGAGACCUAUGUUUACAACCUACUACGUCA | 0.00415 ± 0.0018
GGAGUGGAUACUUUACAACCUACUACGUCA | 0.0457 ± 0.0058
GGAGACCAUACAUAACAACCUACUACCUCA | 0.0246 ± 0.0068
